These results are taken from PubChem BioAssay AID1508600 (Functional Genomics Laboratory (NCATS/FGL), 2020).

The campaign covered roughly 53,000 sequences. About 3,700 (7%) were called active. This is one part of a sample in which actives are shown more often than they occur.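 Rule for the calls: active = gene knockdowns whose robust z-score for IL-1 alpha signal is at least 2 or at most -2, so actives lie on both sides; inactive = the rest.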

The assay is described as follows: Components of the Cytosolic LPS Sensing Pathway: Gene Identification via Genome-wide siRNA Screen.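 Note: robust z of the log signal after scaling to non-targeting control siRNA wells of the plate.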 The settings on record: RAW264.7 macrophages, IL-1a HTRF, actives lie on both sides, screened at 100 nM (by protocol), cells primed 5 h with Pam3CSK4 first. The essentials:
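RAW264.7; siRNA 100 nM final, RNAiMAX, 48h 37 degrees C; Pam3CSK4 5 h; LipidA + TransIT-TKO 24 h; IL-1a HTRF; CellTiter-Glo viability; robust z vs negative-control median.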
Background: In TR-FRET formats the signal depends on donor and acceptor labels being close together.
Regarding GGGUUCUUUUAGGUUGUCATT against Ccdc85a, the z-score is -0.123 (inactive).
Next, GGACAACUACAUUGUACUGTT against Insr: -1.16 (inactive); CGUCCAAGCAUAUAUGAAATT against Slfn8: 1.36 (inactive).
Under GGAAACACCAUGAAGAUGATT against Atpif1 stands -0.0257 (inactive); under GGACUUCAGUUACAACCGGTT against Nr1h3, -0.174 (inactive).
For GGCAAGGAUAUAAAUUCACTT against Mak, the z-score was 2.47 (active).
Next, GGAACUUGGCCUACUUAUGTT against C130071C03Rik: 0.718 (inactive).
Next, CGCUACGUCCAGUAUCACCTT against Tmem192: -0.471 (inactive); “GGAAUGAUUUUUGUUUGCUTT against Sf3b3”: -1.6 (inactive).
Turning to GGUUAGAGAUUGUUCUGUUTT against Olfr267, the z-score was 2.02 (active).
Next, GGAGAUGAAAUCUACAAAUTT against Igfbp1: -0.592 (inactive).
Consider GCACGAAUCCUUGGAGAAATT against Batf2, for which the z-score was -0.254 (inactive).
Next, GGACAAAAACAAAUGUGAGTT against 4933417A18Rik: -2.43 (active); GGAAGCGUAAAUAAGUGUCTT against Emp2: 0.772 (inactive).
Under GGAAUUUUCUCAUGAUCUUTT against Krtap3-3 stands 0.813 (inactive); under GGGAAUGACAGAAAUAUAATT against Golm1, 0.923 (inactive); under GGUUUGAUCUCAUUUUCCUTT against Mcm4, 2.92 (active).
Under CCGUAGAGAUCAACAACACTT against Npepl1 stands 0.799 (inactive); under GGAUAUUCAAAUGGGUGCCTT against Bcl7b, 0.538 (inactive).
For the sequence GCUUUUAACAUCGAGUAAUTT against Top2b, the z-score is -0.627 (inactive).
Turning to CCUGCAAAUGAUACCACCGTT against Olfr734, the z-score was -0.402 (inactive).
Take GGAUUCAGAAAUCUGGAAATT against Nmnat3: the z-score was -0.199 (inactive).
In the case of GCUGGAAAAGUGCUGUGGGTT against Sult1c1, the z-score is -0.494 (inactive).
GGGUUGCCACAUGUUAUAUTT against Smad2: the z-score was -0.0821 (inactive).
Next, CCAAAAAGAUUUGGAUCUCTT against Nr2f6: 0.142 (inactive); GGAGAAGGAACUGUGUGAGTT against Nfkbil1: -2.26 (active).
For GCAUAUGAUUGUCAUGAGUTT against Olfr319, the z-score was -1.47 (inactive).
Regarding GGACAAAGAAACUCAUAGGTT against A530021J07Rik, the z-score was 0.737 (inactive).
CGAGGGAAUGCACUACAACTT against Chpf: the z-score was 2.16 (active).
Turning to CGGCUUGGACAGAUUUAUCTT against Rer1, the z-score is 0.0516 (inactive).
Next, GCUGGUUACAUAAAGCUACTT against Slc25a51: 0.0694 (inactive).
Next, GGCUUUUAUUUUCUGGGAUTT against Barhl1: 2.4 (active); GGCUUACCUGGUCUACUCCTT against Wnt8b: -0.95 (inactive); CGUACUCCAACAACACUUUTT against Pdzd8: -0.503 (inactive).
Under GGCUUUGAUUAUGUUCCCATT against Fcer2a stands -0.188 (inactive).
For the sequence GCUCUACUGCUUCCUUGUUTT against Olfr229, the z-score is -0.338 (inactive).
Under GGCUUUUCUGGCUAUCCACTT against Anxa7 stands -0.774 (inactive).
On to GGAUCAUUCCUUUGGUUAGTT against Fabp5, for which the z-score is -1.34 (inactive).
In the case of CCGAUUUUUACUUUUAGCUTT against Slc16a7, the z-score was 1.86 (inactive).
Next, CGGAUAUUUACGAACUUACTT against Pitpnb: 1.24 (inactive).
In the case of GGGUGUCAUCCUUAUCCUGTT against Olfr655, the z-score was -0.0528 (inactive).
Next, GCCUGUGGCUUAAACUUCATT against Vat1l: 0.11 (inactive); GGAAUAUCGGACUUUUUCATT against Mis18bp1: 0.635 (inactive).
In the case of GCUUCAUGAUGAAUCACCUTT against Otulinl, the z-score was -2.1 (active).
As to CCAAAUCUCUCAAUUUAGGTT against Taf9b, the z-score is 0.265 (inactive).
For the sequence “GGUUUCUUAGAUUAGCUAGTT against Map3k12”, the z-score is 0.445 (inactive).
GGCAUCCUGAGAGAACUCATT against Insyn1: the z-score was -2.27 (active).
Under GCUAUUUAGUUAGUUGUGUTT against Acbd3 stands 0.334 (inactive); under GGCAGACAAUCAAUGAAAUTT against Padi4, -0.451 (inactive).
Next, GGCUUUCUCCCAGCAAUAGTT against Scrt1: -1.97 (inactive); GCUAUCCCUUUAUGUAACATT against Prl7b1: -0.224 (inactive).
Take GCUUCACGAUUAAAACUAATT against Ltb4r1: the z-score was 0 (inactive).
GGACUAAACAGAUUCACUATT against Rnase9: the z-score is -2.42 (active).
Under GCUUUAUGGAUCUACCAAATT against Fbxl3 stands 1.81 (inactive); under GCAACGCAGUACUCUACCCTT against Tns2, 0.557 (inactive).
Consider CCACCUUGUUGAGUGGCACTT against Smarcd3, for which the z-score was -0.177 (inactive).
As for GCCUCCUAGUAUUUACAUGTT against Ube2j2, the z-score is 0.8 (inactive).
For the sequence GGAACCAUCUUCAACCAACTT against Eme1, the z-score is -1.44 (inactive).
Under GGAUUUGUUGGAAAUUGGATT against Anks1b stands 0.132 (inactive); under GGAGAUUGACCUGGUCAACTT against Cav1, 1.44 (inactive).
Under GGUUAUUUCUCUCUCCCUATT against Creld1 stands 0.524 (inactive); under GGGAAAACCGAAUAAAGAUTT against Ren2, -1.51 (inactive).
As to CCAUUAUUGGCCCAUGCUCTT against Babam1, the z-score was -2.75 (active).
Take CCCAUCAAUGCUGUUAAUUTT against Entpd5: the z-score is 0.128 (inactive).
Consider GGUUCUCUAACAGAACUUUTT against Zc3h6, for which the z-score is 0.768 (inactive).
Turning to GCGACACCACUGAUGACGATT against Gga2, the z-score is -0.473 (inactive).
Consider GGUGCAGUUCAGCAACAAGTT against Mat2b, for which the z-score was -1.65 (inactive).
Under GGAACAUCAAGGGAAUUAUTT against Zfp638 stands 2.36 (active).
Regarding GGGUGAGAUAAUUGAAAAGTT against Slc12a6, the z-score was 0.607 (inactive).
